From ChEMBL document CHEMBL3433997, “St. Jude Leishmania screening dataset” (2016)

How the values were obtained:
Type in all cases: functional
[1] = target: Solute carrier family 2, facilitated glucose transporter member 1 (Homo sapiens) (UniProt P11166); experiment: ST_JUDE_LEISH: Cytotoxicity at 2uM final concentration against transgenic Leishmania Mexicana promastigotes LmGLUT1 that are glucose transport deficient and complemented with the human glucose transporter GLUT1. Activity is measured by DNA content using SYBR green in vitro
[2] = target: Hexose transporter 1 (Plasmodium falciparum) (UniProt O97467); experiment: ST_JUDE_LEISH: Cytotoxicity at 2uM final concentration against transgenic Leishmania Mexicana promastigotes LmPfHT that are glucose transport deficient and complemented with the Plasmodium falciparum hexose transporter. Activity is measured by DNA content using SYBR green in vitro
[3] = target: Glucose transporter (Leishmania mexicana) (UniProt O61059); experiment: ST_JUDE_LEISH: Cytotoxicity at 2uM final concentration against transgenic Leishmania Mexicana promastigotes LmGT2 that are glucose transport deficient and complemented with the L. Mexicana glucose transporter 2. Activity is measured by DNA content using SYBR green in vitro

Chain of Solute carrier family 2, facilitated glucose transporter member 1 (Homo sapiens) (P11166 whole entry): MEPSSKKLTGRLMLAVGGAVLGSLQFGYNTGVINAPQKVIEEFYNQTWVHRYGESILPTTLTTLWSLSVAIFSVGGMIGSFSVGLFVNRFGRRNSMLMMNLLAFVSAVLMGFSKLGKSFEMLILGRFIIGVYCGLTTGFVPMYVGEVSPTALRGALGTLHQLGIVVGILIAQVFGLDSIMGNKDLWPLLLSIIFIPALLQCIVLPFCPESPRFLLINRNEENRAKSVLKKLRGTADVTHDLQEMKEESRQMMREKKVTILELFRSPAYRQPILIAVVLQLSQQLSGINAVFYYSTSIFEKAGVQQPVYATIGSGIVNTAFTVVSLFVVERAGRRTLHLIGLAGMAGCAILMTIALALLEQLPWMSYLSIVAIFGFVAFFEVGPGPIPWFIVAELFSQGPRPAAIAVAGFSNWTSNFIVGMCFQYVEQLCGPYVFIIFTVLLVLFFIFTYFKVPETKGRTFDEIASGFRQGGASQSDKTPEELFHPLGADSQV

Row | SMILES | inhibition [1] [%] | inhibition [2] [%] | inhibition [3] [%]
1 | Oc1ccc(CCNc2nc(NCCCOc3ccccc3-c3cccc(C(F)(F)F)c3)nc(N3CCNCC3)n2)cc1 | 4.36 | 4.82 | 5.07
2 | CCCCCCN1CCC(NCc2cccc(C#N)c2)CC1 | 0.29 | 0.77 | 2.03
3 | CC(C)c1ccc2c(c1)c(SC(C)(C)C)c(CC(C)(C)C#N)n2Cc1ccc(Cl)cc1 | 3.18 | 0.69 | -0.23
4 | CCCC(=O)c1cnc2c(I)cccc2c1Nc1ccccc1C | 3.51 | 4.24 | 3.57
5 | Cc1cccc2nc(-c3cccc(-c4ccc(NC(=O)C(C)CN5CCOCC5)cc4)c3)[nH]c12 (stereo unspecified) | 3.62 | 2.93 | 4.9
6 | CCN(CC)CCN(Cc1ccc(-c2ccc(C(F)(F)F)cc2)cc1)C(=O)Cn1c(CCc2ccc(F)c(F)c2F)nc(=O)c2cccnc21 | 0.59 | 0.44 | -0.8
7 | COc1cccc2c(N/N=C/c3ccccc3[N+](=O)[O-])cc(C)nc12 | 0.15 | 0.03 | 0.39
8 | CCNc1cc(C(=O)N[C@@H](Cc2ccccc2)[C@H](O)CN[C@@H](C)c2cccc(OC)c2)cc(N2CCCC2=O)c1 | 3.36 | 2.81 | 3.09
9 | Cc1noc(-c2cccs2)c1C(=O)NCCc1cccc(Cl)c1 | 5.34 | 5.32 | 2.4
10 | Cc1noc(C)c1-c1cccc(CNCc2cccc(-c3cccc(-c4nc5cc(F)ccc5[nH]4)c3)c2)c1 | -2.23 | 5 | 0.55
11 | CS(=O)(=O)c1ccc2c(c1)CCN(CCC1CCC(NC(=O)c3cc4cccc(Br)c4[nH]3)CC1)CC2 (stereo unspecified) | 2.5 | 2.78 | 1.11
12 | COc1ccc2[nH]c3ccccc3c(=O)c2c1 | -0.87 | 0.99 | 6.72
